# Targets with a hit are over-represented here; the source holds about 7,900 in all. About 0.6% of all pairs of compound and target were hits. Values without a mark were called inactive.
# How the values were obtained:
# Experiment in all cases: log2 fold change, soluble protein after heating vs DMSO (PISA); higher = thermal stabilisation; K562 cells, 10 uM, 30 min; active = over 0.2 and 3.5 SD of the protein, either way, in both replicates (recomputed)
# [1] = compound: CS(=O)(=O)c1ccc(-c2cnc(N)c(C(=O)Nc3ccccc3)n2)cc1
# In short: (§1)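 For each measurement, 10 μM compound was applied for 30 min to K562 cells at 2×10^6 cells/mL. Aliquots were heated for 3 min across 48°C-58°C, pooled, and extracted in PBS with 0.5% NP-40 at 4°C; the supernatant after 21,000xg for 90 min was soluble protein. This was quantified by TMTpro 16plex LC-MS/MS with channel sums equalised, and thermal stability was reported relative to control samples from duplicates, on a log2 fold-change scale.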
# [2] = compound: C[C@@H](Oc1cc(-c2cnn(C3CCNCC3)c2)cnc1N)c1c(Cl)ccc(F)c1Cl [crizotinib]
# In short: as §1
# [3] = compound: C[C@@H]1COCCN1C2=NC(=NC(=C2)C3(CC3)S(=O)(=O)C)C4=C5C=CNC5=CC=C4
# In short: as §1
# [4] = compound: C[C@H](C1=CC=C(C=C1)C(=O)NC2=C3C=CNC3=NC=C2)N
# In short: as §1
# [5] = compound: C[C@H](Nc1ncnc2nc[nH]c12)c1cc2cccc(Cl)c2c(=O)n1-c1ccccc1 [duvelisib]
# In short: as §1
# [6] = compound: Cc1cc(Nc2cc(CN3CCOCC3)c3nc(C)c(Cc4ccc(Cl)cc4F)n3n2)n[nH]1 [gandotinib]
# In short: as §1
# [7] = compound: Cc1cc(Nc2cc(N3CCN(C)CC3)nc(Sc3ccc(NC(=O)C4CC4)cc3)n2)n[nH]1 [tozasertib]
# In short: as §1
# [8] = compound: Cc1cc(SCc2sc(-c3ccc(C(F)(F)F)cc3)nc2C)ccc1OCC(=O)O
# In short: as §1
# [9] = compound: Cc1ccc(-n2nc(C(C)(C)C)cc2NC(=O)Nc2ccc(OCCN3CCOCC3)c3ccccc23)cc1 [doramapimod]
# In short: as §1
# [10] = compound: Cc1ccc(C(=O)N(CCCN)[C@@H](c2nc3cc(Cl)ccc3c(=O)n2Cc2ccccc2)C(C)C)cc1 [ispinesib]
# In short: as §1
# [11] = compound: Cc1ccc(NC(=O)c2ccc(CN3CC[C@H](N(C)C)C3)c(C(F)(F)F)c2)cc1Nc1nccc(-c2cncnc2)n1 [bafetinib]
# In short: as §1
# [12] = compound: Cc1cccc(CC(=O)N2CCc3c2ccc(-c2cn(C)c4ncnc(N)c24)c3F)n1
# In short: as §1
# [13] = compound: Cc1cn(-c2cc(NC(=O)c3ccc(C)c(Nc4nccc(-c5cccnc5)n4)c3)cc(C(F)(F)F)c2)cn1 [nilotinib]
# In short: as §1
# [14] = compound: Cc1nc(Nc2n[nH]c3c2CN(C(=O)N[C@H](CN(C)C)c2ccccc2)C3(C)C)c2sccc2n1
# In short: as §1
# [15] = compound: Cc1nc(Nc2ncc(C(=O)Nc3c(C)cccc3Cl)s2)cc(N2CCN(CCO)CC2)n1 [dasatinib]
# In short: as §1
# [16] = compound: Cc1ncc(-c2ccnc(Nc3ccc(S(C)(=O)=O)cc3)n2)n1C(C)C
# In short: as §1
# [17] = compound: Cn1cc(-c2ccc3c(c2)CCN3C(=O)Cc2cccc(C(F)(F)F)c2)c2c(N)ncnc21
# In short: as §1
# [18] = compound: Cn1cc(-c2ccc3nnc(C(F)(F)c4ccc5ncccc5c4)n3n2)cn1
# In short: as §1
# [19] = compound: Cn1cncc1[C@@](N)(c1ccc(Cl)cc1)c1ccc2c(c1)c(-c1cccc(Cl)c1)cc(=O)n2C [tipifarnib]
# In short: as §1
# [20] = compound: FC(F)(F)c1ccc(/C=C/c2nc(COc3ccc(CCCCn4ccnn4)cc3)co2)cc1 [mubritinib]
# In short: as §1
# UniProt P05423, sequence (P05423 whole entry, looked up): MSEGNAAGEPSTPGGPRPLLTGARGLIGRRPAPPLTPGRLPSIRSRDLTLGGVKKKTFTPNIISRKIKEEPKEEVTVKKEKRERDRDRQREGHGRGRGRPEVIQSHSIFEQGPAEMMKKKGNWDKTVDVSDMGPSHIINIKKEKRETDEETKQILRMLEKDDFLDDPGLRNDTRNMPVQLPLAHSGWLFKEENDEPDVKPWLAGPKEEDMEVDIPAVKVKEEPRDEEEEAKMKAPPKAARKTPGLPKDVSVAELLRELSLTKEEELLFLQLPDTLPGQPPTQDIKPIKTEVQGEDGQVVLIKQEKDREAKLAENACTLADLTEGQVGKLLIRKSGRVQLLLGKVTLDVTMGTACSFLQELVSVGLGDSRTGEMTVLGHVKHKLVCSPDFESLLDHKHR
# UniProt P62136, sequence (P62136 whole entry, looked up): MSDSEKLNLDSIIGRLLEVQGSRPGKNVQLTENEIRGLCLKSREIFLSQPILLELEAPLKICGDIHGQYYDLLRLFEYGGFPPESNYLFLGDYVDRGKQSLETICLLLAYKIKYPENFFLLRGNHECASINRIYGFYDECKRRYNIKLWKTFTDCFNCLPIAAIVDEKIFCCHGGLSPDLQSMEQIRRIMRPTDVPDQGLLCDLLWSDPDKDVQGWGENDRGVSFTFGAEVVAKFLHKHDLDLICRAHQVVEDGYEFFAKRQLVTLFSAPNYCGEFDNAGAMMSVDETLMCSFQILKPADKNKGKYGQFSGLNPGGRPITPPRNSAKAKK
# UniProt Q8NHP8, sequence (Q8NHP8 whole entry, looked up): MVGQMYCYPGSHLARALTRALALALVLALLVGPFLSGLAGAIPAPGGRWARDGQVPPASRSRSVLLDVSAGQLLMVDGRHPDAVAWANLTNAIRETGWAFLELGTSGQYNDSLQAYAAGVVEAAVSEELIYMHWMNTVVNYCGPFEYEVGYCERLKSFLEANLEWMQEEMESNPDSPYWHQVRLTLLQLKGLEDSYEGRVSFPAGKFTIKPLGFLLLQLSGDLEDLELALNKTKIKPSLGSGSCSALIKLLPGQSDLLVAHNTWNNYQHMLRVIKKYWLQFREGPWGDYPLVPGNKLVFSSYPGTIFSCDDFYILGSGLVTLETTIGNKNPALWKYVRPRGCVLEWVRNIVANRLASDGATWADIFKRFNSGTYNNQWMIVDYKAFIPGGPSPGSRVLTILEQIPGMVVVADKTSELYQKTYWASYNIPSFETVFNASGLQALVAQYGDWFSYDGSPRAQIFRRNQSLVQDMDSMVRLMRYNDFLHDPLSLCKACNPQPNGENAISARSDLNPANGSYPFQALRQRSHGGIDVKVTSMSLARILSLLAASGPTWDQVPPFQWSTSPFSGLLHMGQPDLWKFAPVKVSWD
# UniProt P27986, sequence (P27986 whole entry, looked up): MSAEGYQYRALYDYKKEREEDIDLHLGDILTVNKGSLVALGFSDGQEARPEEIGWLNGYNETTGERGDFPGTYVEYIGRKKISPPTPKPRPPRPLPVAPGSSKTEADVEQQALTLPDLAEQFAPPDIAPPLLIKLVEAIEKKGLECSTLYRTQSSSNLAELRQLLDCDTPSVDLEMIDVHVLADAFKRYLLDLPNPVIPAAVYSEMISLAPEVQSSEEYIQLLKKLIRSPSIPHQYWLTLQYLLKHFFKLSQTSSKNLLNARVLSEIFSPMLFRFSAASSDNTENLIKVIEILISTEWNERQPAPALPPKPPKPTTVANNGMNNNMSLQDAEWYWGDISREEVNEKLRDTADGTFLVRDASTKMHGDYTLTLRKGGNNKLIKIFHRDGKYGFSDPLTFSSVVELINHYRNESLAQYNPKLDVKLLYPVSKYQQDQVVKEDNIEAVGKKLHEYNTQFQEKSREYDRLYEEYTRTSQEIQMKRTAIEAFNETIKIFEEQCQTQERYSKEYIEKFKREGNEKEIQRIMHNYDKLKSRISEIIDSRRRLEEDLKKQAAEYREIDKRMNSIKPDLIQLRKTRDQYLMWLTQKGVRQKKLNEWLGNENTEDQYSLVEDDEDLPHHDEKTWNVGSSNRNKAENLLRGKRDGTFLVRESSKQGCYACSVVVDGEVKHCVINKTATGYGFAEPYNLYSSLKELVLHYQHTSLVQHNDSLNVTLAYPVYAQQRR
# UniProt Q8IZL8, sequence (Q8IZL8 whole entry, looked up): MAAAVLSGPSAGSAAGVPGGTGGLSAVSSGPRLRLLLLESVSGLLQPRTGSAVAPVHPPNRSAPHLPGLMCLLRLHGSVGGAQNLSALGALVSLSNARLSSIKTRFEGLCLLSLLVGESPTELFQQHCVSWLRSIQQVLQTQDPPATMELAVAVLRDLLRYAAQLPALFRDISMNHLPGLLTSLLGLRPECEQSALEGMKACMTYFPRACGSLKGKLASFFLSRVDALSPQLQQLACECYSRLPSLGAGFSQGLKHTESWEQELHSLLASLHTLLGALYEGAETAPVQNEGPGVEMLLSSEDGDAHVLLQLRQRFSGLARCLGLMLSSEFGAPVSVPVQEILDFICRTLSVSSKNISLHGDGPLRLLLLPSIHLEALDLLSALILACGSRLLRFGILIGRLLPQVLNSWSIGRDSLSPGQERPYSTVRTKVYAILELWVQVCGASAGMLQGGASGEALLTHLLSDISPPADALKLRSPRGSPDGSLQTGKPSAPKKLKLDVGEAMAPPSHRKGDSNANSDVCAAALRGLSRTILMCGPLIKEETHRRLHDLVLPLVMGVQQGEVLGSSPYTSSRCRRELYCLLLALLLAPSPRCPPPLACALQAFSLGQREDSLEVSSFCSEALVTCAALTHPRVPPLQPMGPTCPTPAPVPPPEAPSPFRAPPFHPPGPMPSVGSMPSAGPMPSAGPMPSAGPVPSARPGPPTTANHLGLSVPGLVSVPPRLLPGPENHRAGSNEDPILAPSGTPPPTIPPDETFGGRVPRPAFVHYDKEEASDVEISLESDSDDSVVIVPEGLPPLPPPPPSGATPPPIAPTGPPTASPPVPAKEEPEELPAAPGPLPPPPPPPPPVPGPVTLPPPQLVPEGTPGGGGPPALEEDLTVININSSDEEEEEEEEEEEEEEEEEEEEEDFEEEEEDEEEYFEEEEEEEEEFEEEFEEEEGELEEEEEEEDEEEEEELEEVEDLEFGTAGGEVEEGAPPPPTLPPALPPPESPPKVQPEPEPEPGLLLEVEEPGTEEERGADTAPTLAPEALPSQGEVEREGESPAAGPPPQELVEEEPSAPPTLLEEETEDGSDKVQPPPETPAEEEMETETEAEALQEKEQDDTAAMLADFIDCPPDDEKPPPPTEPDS
# UniProt P11498, sequence (P11498 whole entry, looked up): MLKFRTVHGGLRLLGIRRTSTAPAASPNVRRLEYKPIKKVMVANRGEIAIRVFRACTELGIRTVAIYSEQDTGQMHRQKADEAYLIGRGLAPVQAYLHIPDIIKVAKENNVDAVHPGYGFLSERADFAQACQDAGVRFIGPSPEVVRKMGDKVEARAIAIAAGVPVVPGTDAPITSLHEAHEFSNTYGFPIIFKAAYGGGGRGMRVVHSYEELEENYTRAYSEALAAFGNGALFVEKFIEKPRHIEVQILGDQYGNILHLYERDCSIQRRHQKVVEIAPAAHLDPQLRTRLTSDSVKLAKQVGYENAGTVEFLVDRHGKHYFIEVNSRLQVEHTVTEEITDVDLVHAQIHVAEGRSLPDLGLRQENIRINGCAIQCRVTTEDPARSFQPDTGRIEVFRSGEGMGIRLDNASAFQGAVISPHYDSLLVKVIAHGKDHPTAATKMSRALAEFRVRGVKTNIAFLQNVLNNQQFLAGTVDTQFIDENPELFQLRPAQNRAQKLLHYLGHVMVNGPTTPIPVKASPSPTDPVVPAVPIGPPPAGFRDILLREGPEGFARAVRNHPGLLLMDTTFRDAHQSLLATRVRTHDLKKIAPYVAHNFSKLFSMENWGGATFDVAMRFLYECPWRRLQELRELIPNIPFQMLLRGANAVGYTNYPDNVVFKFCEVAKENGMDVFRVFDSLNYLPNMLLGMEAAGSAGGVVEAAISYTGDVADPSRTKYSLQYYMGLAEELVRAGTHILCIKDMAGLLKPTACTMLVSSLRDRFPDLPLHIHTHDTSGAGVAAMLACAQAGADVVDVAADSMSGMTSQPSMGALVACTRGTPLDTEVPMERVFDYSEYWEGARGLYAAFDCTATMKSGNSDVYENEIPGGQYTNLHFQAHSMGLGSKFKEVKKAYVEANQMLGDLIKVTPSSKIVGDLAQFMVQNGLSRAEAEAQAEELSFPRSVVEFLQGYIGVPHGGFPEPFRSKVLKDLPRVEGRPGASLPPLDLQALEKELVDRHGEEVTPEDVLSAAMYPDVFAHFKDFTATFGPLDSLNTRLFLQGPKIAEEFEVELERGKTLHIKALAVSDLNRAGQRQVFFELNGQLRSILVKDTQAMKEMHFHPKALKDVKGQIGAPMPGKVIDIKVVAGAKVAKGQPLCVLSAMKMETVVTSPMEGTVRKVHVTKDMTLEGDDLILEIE
# UniProt Q9UKL6, sequence (Q9UKL6 whole entry, looked up): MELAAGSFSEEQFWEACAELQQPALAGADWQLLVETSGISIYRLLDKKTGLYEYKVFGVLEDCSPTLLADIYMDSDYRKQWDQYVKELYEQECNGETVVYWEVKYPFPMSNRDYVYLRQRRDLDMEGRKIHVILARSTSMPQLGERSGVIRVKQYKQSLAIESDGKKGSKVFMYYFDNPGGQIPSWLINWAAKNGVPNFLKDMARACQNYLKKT
# UniProt P0CAP2, sequence (P0CAP2 whole entry, looked up): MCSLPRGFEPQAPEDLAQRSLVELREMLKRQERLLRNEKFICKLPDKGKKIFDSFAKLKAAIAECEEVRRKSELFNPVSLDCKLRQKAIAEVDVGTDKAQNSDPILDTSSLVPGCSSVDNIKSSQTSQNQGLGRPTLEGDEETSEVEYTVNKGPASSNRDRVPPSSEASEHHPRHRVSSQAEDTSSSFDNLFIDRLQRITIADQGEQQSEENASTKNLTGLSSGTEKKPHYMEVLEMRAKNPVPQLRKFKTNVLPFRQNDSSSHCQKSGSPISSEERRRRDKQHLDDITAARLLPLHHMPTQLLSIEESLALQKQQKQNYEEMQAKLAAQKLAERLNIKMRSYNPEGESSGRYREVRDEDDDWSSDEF
Target,log2 fold change [1],log2 fold change [2],log2 fold change [3],log2 fold change [4],log2 fold change [5],log2 fold change [6],log2 fold change [7],log2 fold change [8],log2 fold change [9],log2 fold change [10],log2 fold change [11],log2 fold change [12],log2 fold change [13],log2 fold change [14],log2 fold change [15],log2 fold change [16],log2 fold change [17],log2 fold change [18],log2 fold change [19],log2 fold change [20]
PELP1 (UniProt Q8IZL8),-0.006,-0.012,-0.107,-0.024,-0.055,-0.282,-0.012,0.111,0.019,0.004,0.005,-0.115,-0.007,0.007,0.004,-0.047,0.064,-0.034,0.063,-0.009
PLBD2 (UniProt Q8NHP8),0.014,-0.07,0.044,-0.008,0.045,0.003,0.015,-0.028,0.022,-0.088,-0.173,-0.056,-0.011,0.024,-0.013,-0.052,0.017,0.044,0.093,0.056
POLR2B (UniProt P30876),0.041,0.032,0.023,0.18,0.025,0.26 (active),-0.014,0.03,-0.014,-0.048,0.024,-0.005,0.079,0.054,-0.055,0.324 (active),-0.054,-0.006,-0.029,-0.014
PCTP (UniProt Q9UKL6),0.094,-0.135,0.031,0.003,-0.039,0.029,-0.042,-0.033,-0.048,0.015,-0.067,-0.004,-0.04,0.114,-0.024,-0.017,0.065,0.036,-0.104,0.063
PRKACA (UniProt P17612),0.009,-0.088,0.046,0.043,-0.02,-0.105,-0.014,0.112,0.019,0.053,-0.044,0.107,-0.038,0.71 (active),-0.107,-0.051,0.01,-0.117,-0.036,0.066
PIK3C3 (UniProt Q8NEB9),0.147,-0.037,-0.125,0.06,0.258 (active),0.164,0.012,-0.008,0.127,-0.101,0.065,-0.011,0.043,-0.039,-0.04,0.202,-0.035,-0.006,0.047,0.042
PPT2 isoform 3 (UniProt Q9UMR5),0.074,-0.182,-0.021,-0.148,0.057,0.001,-0.04,-0.069,0.006,-0.041,-0.301 (active),-0.013,0.031,0.013,0.055,-0.045,0.07,0.037,0.013,0.034
PPP1CA (UniProt P62136),0.042,0.042,0.013,-0.069,0.048,0.026,0.034,-0.045,-0.003,0.083,-0.053,-0.001,-0.002,-0.006,0.008,-0.011,0.018,0.065,0.023,0.065
RAB11FIP1 (UniProt Q6WKZ4),-0.071,-0.096,-0.001,-0.038,0.004,-0.01,0.057,-0.003,0.047,-0.251 (active),-0.042,0.12,0.049,-0.198,-0.037,-0.172,0.008,0,0.003,0.003
POLR3D (UniProt P05423),0.088,-0.035,-0.064,0.112,0.011,-0.056,-0.063,-0.085,0.022,-0.05,-0.052,0.044,0.023,-0.125,1.17,0.057,-0.082,0.046,0.018,-0.072
PC (UniProt P11498),0.033,0.103,0.199,0.167,0.01,-0.143,-0.048,0.024,0.008,0.186,0.096,0.102,-0.014,0.121,0.005,-0.007,0.047,0.074,-0.097,0.024
PRKACB isoform 2 (UniProt P22694),-0.009,-0.145,0.033,-0.039,0.009,-0.091,-0.02,0.047,0.028,-0.043,-0.06,0.04,-0.021,0.647 (active),-0.021,-0.037,-0.013,-0.004,-0.144,0.051
POLR2M (UniProt P0CAP2),0.028,0.074,0.097,0.044,0.164,0.141,-0.052,0.012,0.013,-0.055,-0.029,-0.015,-0.011,0.034,0.055,0.138,-0.051,-0.024,0.035,-0.037
POLD3 (UniProt Q15054),0.177,-0.055,0.155,-0.076,0.018,-0.049,0.048,0.008,-0.012,-0.123,0.846,0.058,-0.014,-0.052,-0.068,0.096,0.028,0.044,-0.01,0.024
PML (UniProt P29590),-0.011,0.017,0.025,-0.027,0.072,-0.019,0.07,-0.051,-0.054,-0.027,-0.078,0.029,-0.035,-0.046,-0.036,-0.037,-0.047,-0.003,0.014,-0.023
PIK3R1 (UniProt P27986),0.033,-0.044,0.002,0.022,0.232 (active),-0.038,-0.026,0.051,0.056,-0.079,-0.061,0.029,-0.074,0.015,-0.117,0.108,0.009,-0.013,-0.026,0.017

# Source: the supplement of paper PMC10849652
